Measured values as given in the supplement of paper PMC11732987, “Enantioselective OTUD7B fragment discovery through chemoproteomics screening and high-throughput optimisation” (Communications Chemistry, 2025).

compound: COc1cccc(CN(C)C(=O)CCl)c1; assay: log2 ratio of Biotin-Ahx-Ub-VS probe labelling (compound/DMSO); higher = less target engagement, active = hit call of the paper (q ≤ 0.05, log2 ratio ≤ -1); conditions: compound concentration: 50uM; treatment time: 3 h
Description: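 Round 2 competitive ABPP in HEK293T lysate. Compounds were tested at 50 and 200 µM for 3 h, followed by Biotin-Ahx-Ub-VS enrichment and diaPASEF LC-MS/MS. Values are the average log2 ratio (compound/DMSO) from an unpaired t-test (n=3 treated, n=26 DMSO).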

UniProt Q93008, sequence (Q93008 whole entry): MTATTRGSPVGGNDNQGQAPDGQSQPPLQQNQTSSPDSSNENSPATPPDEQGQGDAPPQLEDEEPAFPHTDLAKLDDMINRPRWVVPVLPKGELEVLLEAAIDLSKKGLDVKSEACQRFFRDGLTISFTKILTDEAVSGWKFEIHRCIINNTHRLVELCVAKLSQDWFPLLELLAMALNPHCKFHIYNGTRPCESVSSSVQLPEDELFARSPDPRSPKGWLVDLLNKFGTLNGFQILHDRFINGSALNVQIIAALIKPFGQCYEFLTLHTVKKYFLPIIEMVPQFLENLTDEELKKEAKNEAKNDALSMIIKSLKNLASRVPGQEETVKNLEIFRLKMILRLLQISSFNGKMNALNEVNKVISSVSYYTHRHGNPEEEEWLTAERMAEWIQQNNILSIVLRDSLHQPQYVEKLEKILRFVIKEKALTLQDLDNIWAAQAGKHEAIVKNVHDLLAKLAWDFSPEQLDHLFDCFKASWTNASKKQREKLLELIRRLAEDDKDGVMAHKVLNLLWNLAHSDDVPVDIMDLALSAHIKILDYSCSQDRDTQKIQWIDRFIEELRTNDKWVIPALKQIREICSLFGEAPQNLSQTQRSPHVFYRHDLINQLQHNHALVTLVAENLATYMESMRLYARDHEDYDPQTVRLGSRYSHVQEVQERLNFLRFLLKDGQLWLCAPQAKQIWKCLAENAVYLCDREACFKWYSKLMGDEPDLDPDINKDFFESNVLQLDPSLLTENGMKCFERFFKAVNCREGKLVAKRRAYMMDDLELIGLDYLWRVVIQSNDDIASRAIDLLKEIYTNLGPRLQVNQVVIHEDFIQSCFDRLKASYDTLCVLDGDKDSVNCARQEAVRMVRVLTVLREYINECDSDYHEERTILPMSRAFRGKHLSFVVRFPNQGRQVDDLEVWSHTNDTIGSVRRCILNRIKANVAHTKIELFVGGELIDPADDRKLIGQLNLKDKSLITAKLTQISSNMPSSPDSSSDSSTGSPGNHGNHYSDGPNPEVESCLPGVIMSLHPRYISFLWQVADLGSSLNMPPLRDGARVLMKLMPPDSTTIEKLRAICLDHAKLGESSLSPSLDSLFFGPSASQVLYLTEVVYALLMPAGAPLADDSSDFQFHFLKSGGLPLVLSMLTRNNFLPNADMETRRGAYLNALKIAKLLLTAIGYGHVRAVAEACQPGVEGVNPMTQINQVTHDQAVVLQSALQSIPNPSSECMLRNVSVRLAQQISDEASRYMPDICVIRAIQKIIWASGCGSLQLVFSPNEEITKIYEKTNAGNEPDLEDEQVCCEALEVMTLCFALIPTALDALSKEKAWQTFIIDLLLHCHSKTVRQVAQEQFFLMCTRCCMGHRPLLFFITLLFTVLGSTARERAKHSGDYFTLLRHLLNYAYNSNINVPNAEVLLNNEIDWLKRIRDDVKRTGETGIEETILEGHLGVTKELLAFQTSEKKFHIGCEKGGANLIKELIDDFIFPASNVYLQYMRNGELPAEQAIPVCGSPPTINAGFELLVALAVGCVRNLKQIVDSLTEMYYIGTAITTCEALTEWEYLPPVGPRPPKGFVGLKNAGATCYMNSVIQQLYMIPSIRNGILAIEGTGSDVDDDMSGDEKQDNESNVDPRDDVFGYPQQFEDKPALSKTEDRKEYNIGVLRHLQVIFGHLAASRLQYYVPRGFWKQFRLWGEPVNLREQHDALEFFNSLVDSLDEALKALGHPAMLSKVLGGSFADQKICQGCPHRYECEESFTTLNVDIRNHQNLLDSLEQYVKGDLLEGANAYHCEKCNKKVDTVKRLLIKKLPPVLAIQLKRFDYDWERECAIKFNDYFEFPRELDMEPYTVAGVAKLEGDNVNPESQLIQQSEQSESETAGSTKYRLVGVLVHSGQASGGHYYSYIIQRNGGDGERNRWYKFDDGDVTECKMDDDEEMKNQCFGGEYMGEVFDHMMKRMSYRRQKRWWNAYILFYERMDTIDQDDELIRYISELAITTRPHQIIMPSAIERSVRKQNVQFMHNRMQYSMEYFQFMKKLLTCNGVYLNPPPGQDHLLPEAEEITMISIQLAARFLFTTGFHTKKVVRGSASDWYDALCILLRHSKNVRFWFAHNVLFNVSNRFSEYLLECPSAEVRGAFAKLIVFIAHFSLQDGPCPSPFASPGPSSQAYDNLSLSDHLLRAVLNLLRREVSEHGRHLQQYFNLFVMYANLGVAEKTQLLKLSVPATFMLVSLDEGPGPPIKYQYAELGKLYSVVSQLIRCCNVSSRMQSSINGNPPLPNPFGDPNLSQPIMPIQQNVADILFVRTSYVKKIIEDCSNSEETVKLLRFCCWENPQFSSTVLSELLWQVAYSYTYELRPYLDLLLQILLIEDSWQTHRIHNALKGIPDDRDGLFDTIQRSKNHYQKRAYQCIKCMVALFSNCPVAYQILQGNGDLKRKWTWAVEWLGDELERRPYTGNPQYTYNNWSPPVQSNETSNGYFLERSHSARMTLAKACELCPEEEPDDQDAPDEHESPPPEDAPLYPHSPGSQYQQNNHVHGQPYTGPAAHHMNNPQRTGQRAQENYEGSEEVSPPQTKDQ
UniProt Q8TE49, sequence (Q8TE49 whole entry): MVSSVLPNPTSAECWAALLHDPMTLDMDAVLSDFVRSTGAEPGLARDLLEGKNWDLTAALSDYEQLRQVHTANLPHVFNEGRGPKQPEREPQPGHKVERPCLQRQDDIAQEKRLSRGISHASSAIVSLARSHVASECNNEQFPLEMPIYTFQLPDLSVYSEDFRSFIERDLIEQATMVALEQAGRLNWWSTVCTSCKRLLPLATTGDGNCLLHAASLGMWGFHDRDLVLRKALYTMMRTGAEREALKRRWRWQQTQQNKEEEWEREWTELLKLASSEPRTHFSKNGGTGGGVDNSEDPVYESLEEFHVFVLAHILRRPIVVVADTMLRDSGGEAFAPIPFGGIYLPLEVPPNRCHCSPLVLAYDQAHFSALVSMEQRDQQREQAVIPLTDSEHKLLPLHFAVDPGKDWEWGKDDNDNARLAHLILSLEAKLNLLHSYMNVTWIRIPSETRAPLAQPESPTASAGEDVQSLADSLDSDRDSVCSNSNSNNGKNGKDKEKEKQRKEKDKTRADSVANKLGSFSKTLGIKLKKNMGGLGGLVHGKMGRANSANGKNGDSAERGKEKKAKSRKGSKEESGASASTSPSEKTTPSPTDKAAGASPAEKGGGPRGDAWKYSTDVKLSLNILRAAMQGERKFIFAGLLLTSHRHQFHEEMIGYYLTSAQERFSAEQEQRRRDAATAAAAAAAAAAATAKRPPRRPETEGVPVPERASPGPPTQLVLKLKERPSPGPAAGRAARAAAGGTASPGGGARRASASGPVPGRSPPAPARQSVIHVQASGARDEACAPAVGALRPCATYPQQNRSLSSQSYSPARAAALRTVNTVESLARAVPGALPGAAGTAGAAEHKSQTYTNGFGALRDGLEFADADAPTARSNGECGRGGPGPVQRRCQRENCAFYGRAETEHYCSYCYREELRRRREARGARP
UniProt Q9H9J4, sequence (Q9H9J4 whole entry): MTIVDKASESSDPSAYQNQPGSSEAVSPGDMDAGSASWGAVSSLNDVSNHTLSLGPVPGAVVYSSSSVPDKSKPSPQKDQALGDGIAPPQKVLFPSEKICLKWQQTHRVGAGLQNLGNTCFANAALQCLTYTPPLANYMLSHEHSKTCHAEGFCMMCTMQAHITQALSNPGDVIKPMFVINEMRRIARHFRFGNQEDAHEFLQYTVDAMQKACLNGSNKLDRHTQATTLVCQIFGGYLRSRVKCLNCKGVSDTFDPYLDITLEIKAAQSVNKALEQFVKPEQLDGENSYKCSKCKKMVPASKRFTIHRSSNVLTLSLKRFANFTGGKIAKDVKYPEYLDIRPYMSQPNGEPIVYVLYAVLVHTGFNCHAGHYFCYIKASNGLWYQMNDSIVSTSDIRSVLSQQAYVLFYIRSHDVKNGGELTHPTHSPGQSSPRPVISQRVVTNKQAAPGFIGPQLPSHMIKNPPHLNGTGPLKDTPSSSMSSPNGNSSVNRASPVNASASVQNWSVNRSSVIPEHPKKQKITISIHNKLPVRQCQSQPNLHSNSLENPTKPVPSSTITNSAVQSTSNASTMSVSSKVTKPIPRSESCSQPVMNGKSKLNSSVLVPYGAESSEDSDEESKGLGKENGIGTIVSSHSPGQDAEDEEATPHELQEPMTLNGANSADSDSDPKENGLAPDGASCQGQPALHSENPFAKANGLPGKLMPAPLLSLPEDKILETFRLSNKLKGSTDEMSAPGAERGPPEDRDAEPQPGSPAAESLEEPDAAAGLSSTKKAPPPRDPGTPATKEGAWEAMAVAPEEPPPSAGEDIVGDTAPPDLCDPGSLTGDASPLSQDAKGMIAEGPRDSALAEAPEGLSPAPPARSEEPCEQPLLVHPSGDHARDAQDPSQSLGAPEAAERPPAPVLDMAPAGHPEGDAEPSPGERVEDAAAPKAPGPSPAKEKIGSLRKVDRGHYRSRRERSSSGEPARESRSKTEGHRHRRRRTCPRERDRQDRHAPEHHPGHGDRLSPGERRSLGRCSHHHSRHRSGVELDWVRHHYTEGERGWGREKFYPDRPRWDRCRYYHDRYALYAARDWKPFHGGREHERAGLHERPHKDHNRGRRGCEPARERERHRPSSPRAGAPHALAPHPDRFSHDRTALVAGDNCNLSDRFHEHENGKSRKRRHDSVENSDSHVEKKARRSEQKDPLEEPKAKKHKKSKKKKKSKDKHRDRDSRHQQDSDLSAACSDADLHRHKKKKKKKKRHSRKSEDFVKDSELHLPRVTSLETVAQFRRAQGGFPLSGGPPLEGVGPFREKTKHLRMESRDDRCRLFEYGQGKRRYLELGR

log2 ratio of Biotin-Ahx-Ub-VS probe labelling, inactive:
UniProt Q8TE49 -0.097, USP12 (UniProt O75317) -0.38, USP9X (UniProt Q93008) -0.0295, USP42 (UniProt Q9H9J4) 0.0563, USP48 (UniProt Q86UV5) -0.144, USP14 (UniProt P54578) -0.0931, UniProt P51784 0.0601, USP19 (UniProt O94966) -0.209

same assay, conditions: compound concentration: 200uM; treatment time: 3 h

log2 ratio of Biotin-Ahx-Ub-VS probe labelling, inactive:
UniProt Q8TE49 -0.652, USP12 (UniProt O75317) 0.0984, USP9X (UniProt Q93008) -0.23, USP42 (UniProt Q9H9J4) 0.184, USP48 (UniProt Q86UV5) -0.273, USP14 (UniProt P54578) -0.202, UniProt P51784 -0.0791, USP19 (UniProt O94966) -0.661
